For 6 compounds, activation (% of partial agonist control) and activation (% of full agonist control) results are on record in PubChem BioAssay AID504452 (The Scripps Research Institute Molecular Screening Center, 2011).

The source made the active and inactive calls. Cut-off read from the data, not from the text of the source: active = activation above about 85%; inactive = the rest.

In the assay the target is Peroxisome proliferator-activated receptor gamma (Homo sapiens) (UniProt P37231). As to the kind of experiment: PPARg partial agonist activation, primary screen, cell-based, luciferase reporter, luminescence (AID 504452).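 Note: Cos-1 cells carrying PPARgamma and a response element luciferase reporter.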 The settings on record: at 5 µM, stronger effect = higher value; activation (% of full agonist control): measured here: relative to full agonist control.
Peroxisome proliferator-activated receptor gamma (Homo sapiens), sequence (P37231 whole entry, looked up): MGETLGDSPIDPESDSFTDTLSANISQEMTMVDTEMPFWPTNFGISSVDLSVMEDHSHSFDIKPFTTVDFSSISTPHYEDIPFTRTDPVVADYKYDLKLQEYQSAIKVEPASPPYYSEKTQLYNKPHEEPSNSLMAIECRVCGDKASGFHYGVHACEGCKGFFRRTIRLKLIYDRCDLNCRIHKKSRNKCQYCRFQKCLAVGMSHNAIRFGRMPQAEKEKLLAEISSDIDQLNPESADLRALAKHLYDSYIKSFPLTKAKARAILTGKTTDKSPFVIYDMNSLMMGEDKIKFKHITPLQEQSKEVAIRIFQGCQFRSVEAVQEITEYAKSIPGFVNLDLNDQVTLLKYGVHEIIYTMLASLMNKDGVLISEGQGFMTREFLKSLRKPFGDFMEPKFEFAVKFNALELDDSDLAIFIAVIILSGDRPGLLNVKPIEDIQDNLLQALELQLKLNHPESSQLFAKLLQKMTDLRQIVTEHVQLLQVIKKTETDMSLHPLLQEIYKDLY
Turning to `Cc1ccc(OCC(=O)Nc2ccc(N3CCN(C(=O)c4ccco4)CC3)cc2)cc1`, the activation (% of partial agonist control) was 69.5% (inactive) and the activation (% of full agonist control) was determined as 31.4%.
For the compound `Cc1cc(C)c2nc(N3C(=O)C(O)=C(C(=O)c4ccco4)C3c3cccc(O)c3)sc2c1` (configuration not stated), the activation (% of full agonist control) worked out at 29% and the activation (% of partial agonist control) was 64.1% (inactive).
As for `CC(Oc1ccc2c(c1)oc(=O)c1ccccc12)C(=O)NC(Cc1c[nH]c2ccc(O)cc12)C(=O)O` (configuration not stated), the activation (% of full agonist control) came to 49.2% and the activation (% of partial agonist control) was 109% (active).
As for `c1ccc(CCN2CN(CCCN3CCOCC3)c3nc4ccccc4n3C2)cc1`, the activation (% of full agonist control) came out at 24.6% and the activation (% of partial agonist control) was 54.4% (inactive).
On to `CC(Oc1cccc(Cl)c1)C(=O)Nc1cc(S(=O)(=O)N2CCOCC2)ccc1N1CCCC1` (configuration not stated), for which the activation (% of partial agonist control) was 78.1% (inactive) and the activation (% of full agonist control) amounted to 35.3%.
Turning to `COc1ccc(/C=C(\NC(=O)c2ccco2)C(=O)NC(Cc2ccccc2)C(=O)O)cc1` (configuration not stated), the activation (% of full agonist control) is 31.3% and the activation (% of partial agonist control) was 69.3% (inactive).
